High-throughput results as filed in PubChem.
LDHA inh – qHTS assay for inhibitors of human lactate dehydrogenase. L-lactate dehydrogenase A chain (Homo sapiens), P00338. purified LDHA, NADH/diaphorase-resazurin fluorescence; active compounds read low. activity change, % (values are at about 110 or 230 µM). 480,000 tested, 0.15% active; in the data active means activity change below about -30%; inconclusive means mostly about -25% to -30%
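Resorufin fluorescence (ex540/em590), read at 0 and 20 min after diaphorase/resazurin addition, reports the NADH left after a 5 min room-temperature reaction of 2 nM human LDH5 with 0.06 mM NADH and 0.2 mM pyruvate.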
mIDH1 inhibitor – qHTS for Inhibitors of mutant isocitrate dehydrogenase 1 (IDH1): qHTS. Isocitrate dehydrogenase [NADP] cytoplasmic (Homo sapiens), O75874. IDH1-R132H enzyme, NADPH consumption, diaphorase/resazurin fluorescence. Potency, µM (titrated, usually from 76.6 µM), usual class: inhibitors. 390,000 tested, 0.093% active; further: nearly all actives have a fitted effect of over 65% in size
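IDH1-R132H (0.5 ug/mL) preincubated 30 min with compound, then NADPH (0.016 mM) and alpha-KG (2 mM) added; 80 min at RT, pH 7.5. Remaining NADPH coupled via diaphorase/resazurin to fluorescence (540/590 nm); concentration-response curves normalized to no-enzyme control.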
PGK inhibitor – qHTS Assay to Find Inhibitors of Phosphoglycerate Kinase; Phosphoglycerate kinase, glycosomal (Trypanosoma brucei brucei), P07378; PGK/GAPDH coupled, Kinase-Glo luminescence, 60 min; Potency, µM (doses to about 57.5 µM), most hits filed as inhibitors; 380,000 tested, 0.043% active; further: nearly all actives have a fitted effect of over 60% in size
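Luminescent ATP detection (Kinase-Glo Plus) follows a 60-minute room-temperature incubation, with wells lacking PGK as controls. Buffer: 100 mM TEA (pH 7.6), 5 mM MgCl2, 0.01% Tween-20. Coupling enzyme GAPDH (100 nM final) supplies unstable 1,3-BPG in-well.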
Vif-APOBEC3F blk – qHTS for Inhibitors of Vif-A3F Interactions: qHTS; HeLa A3F-eYFP + Vif (tagged APOBEC3F with the HIV-1 protein that degrades it), YFP fluorescence increase; 390,000 tested, 0.2% active; Potency, µM (titrated, usually from 46.1 µM); further: nearly all actives have a fitted effect of over 65% in size
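HeLa cells stably expressing Vif plus C-terminally eYFP-tagged A3F were seeded, incubated overnight at 37 deg C, dosed with compound, incubated overnight again at 37 deg C. Yellow fluorescence (Ex 488/Em 500-530) reported blocked Vif-mediated A3F-eYFP degradation.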
Vif-APOBEC3G blk – qHTS for Inhibitors of Vif-A3G Interactions: qHTS; DNA dC->dU-editing enzyme APOBEC-3G (Homo sapiens), Q9HC16; HeLa A3G-eYFP + Vif (tagged APOBEC3G with the HIV-1 protein that degrades it), YFP fluorescence, overnight; Potency, µM (top dose mostly 46.1 µM), most hits filed as inhibitors; 410,000 tested, 0.076% active; further: nearly all actives have a fitted effect of over 60% in size
Target sequence (Q9HC16 whole entry, looked up): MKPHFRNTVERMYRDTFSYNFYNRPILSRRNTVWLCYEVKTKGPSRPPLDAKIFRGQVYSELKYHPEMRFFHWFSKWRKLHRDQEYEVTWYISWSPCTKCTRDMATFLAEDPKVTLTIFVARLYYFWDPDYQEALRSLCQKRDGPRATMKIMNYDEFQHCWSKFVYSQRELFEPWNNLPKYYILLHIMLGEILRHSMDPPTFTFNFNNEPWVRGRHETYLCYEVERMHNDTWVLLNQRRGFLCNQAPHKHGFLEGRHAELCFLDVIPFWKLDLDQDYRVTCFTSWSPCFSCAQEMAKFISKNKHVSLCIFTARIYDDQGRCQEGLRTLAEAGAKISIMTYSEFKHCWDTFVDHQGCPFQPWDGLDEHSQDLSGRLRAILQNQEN
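HeLa cells stably expressing Vif and C-terminally eYFP-tagged A3G, seeded overnight at 37 deg C, then exposed to compound by pintool overnight at 37 deg C. Rise in yellow fluorescence (Ex 488/Em 500-530, Acumen) marks blocked Vif-driven A3G degradation.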
Pin1 inh – qHTS Assay to Find Inhibitors of Pin1; Peptidyl-prolyl cis-trans isomerase NIMA-interacting 1 (Homo sapiens), Q13526; Pin1 FP peptide displacement, HiFluor488, 10 min; Potency, µM (doses to about 115 µM), actives largely listed as inhibitors; 390,000 tested, 0.009% active; active means well fitted inhibition curve with a large enough effect in the polarisation, with a control signal flat, not every such curve was filed as active; inconclusive means small, poorly fitted or top-dose-only effect, or effect the other way, or a change in a side signal; inactive means no such curve, though single readings can be large or run the other way; the % refers to the polarisation
Target sequence (Q13526 whole entry, looked up): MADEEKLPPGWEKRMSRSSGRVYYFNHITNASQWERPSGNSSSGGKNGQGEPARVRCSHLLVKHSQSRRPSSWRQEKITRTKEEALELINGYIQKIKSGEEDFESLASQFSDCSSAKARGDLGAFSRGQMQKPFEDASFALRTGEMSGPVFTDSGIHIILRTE
IDH1 autofl – qHTS for Inhibitors of mutant isocitrate dehydrogenase 1 (IDH1): Cherrypicks Autofluorescence Interference; shares compounds with mIDH1 inhibitor; Resorufin detection reagent fluorescence interference, cell-free; inhibition of signal, % at 51.2 µM; 750 tested, under 10 active; AID 623980, 2012
WT IDH1 inh – qHTS for Inhibitors of mutant isocitrate dehydrogenase 1 (IDH1): Cherrypicks in WT IDH1. shares compounds with mIDH1 inhibitor. WT IDH1 enzyme, NADPH diaphorase/resazurin fluorescence. Potency, µM (top dose mostly 115 µM), usual class: inhibitors. AID 623995, 2012. 750 tested, 9% active; further: nearly all actives have a fitted effect of over 55% in size
mIDH1 confirm – qHTS for Inhibitors of mutant isocitrate dehydrogenase 1 (IDH1): Confirmation of Cherrypicks; AID 624002, 2012; shares compounds with mIDH1 inhibitor; Potency, µM (titrated, usually from 76.6 µM), usual class: inhibitors; IDH1 R132H enzyme, NADPH diaphorase/resazurin fluorescence; 750 tested, 83% active; further: nearly all actives have a fitted effect of over 50% in size
A number is an active result; – = inactive; ? = inconclusive; · = no result given. Rows were chosen to be rich in hits. Some 0.49% of all compounds tested hit in one or more screens of this group. Unless noted, the call rests on the fitted dose curve; in most records, active means well fitted curve in the direction sought with a large enough effect; inconclusive means small, poorly fitted or top-dose-only effect, or another doubt; inactive means no such curve, though single readings can be large; an effect the other way counts as inactive or inconclusive.

SMILES	LDHA inh	mIDH1 inhibitor	PGK inhibitor	Vif-APOBEC3F blk	Vif-APOBEC3G blk	Pin1 inh	IDH1 autofl	WT IDH1 inh	mIDH1 confirm
Cc1cc(C(=O)CCl)c(C)n1-c1cccc(S(=O)(=O)N2CCOCC2)c1	–	?	–	–	–	–	–	–	40µM
CCOC(=O)c1cnc2c(Cl)cccc2c1Nc1ccccc1OCC	–	·	·	·	·	·	·	·	·
O=C(NC1CCCCC1)C(c1ccccc1)N(C(=O)Cc1ccsc1)c1ccccc1 (configuration not stated)	–	?	–	–	–	–	–	–	0.63µM
CC1=NN(C(N)=S)C(=O)C1N=Nc1cccc(Cl)c1 (configuration not stated)	–	?	–	–	–	–	·	·	·
COc1ccc(/C=N/O)c(OC)c1	–	·	·	·	·	·	·	·	·
CCOc1cc2nc(-c3ccc(OC)c(OC)c3)nc(N3CCOCC3)c2cc1OC	–	?	–	–	–	?	–	–	16µM
CCc1cc2c(=O)n(Cc3ccco3)c(SCC(=O)N3CCCc4ccccc43)nc2s1	–	?	–	–	–	–	–	–	?
COc1ccc(CCNC(=O)Nc2cccc(CN3CCOC3=O)c2)cc1	–	·	·	·	·	·	·	·	·
COc1ccc(C)cc1N(C(=O)c1snc(C(N)=O)c1N)C(C(=O)NC1CCCCC1)c1ccc(C)o1 (configuration not stated)	–	?	–	–	–	–	–	–	14µM
COc1cccc(C(C(=O)NC2CCCCC2)N(C(=O)Cc2cccs2)c2ccc(-n3cnnn3)c(OC)c2)c1 (configuration not stated)	–	?	–	–	–	–	–	–	8.9µM
COc1ccc(-n2c(=O)c3c4c(sc3n(Cc3cc(C)ccc3C)c2=O)CN(C(C)=O)CC4)c(OC)c1	–	?	–	–	–	–	–	?	14µM
COc1ccc(N(CC(=O)Nc2ccc(Cl)cc2)S(=O)(=O)c2c(C)n[nH]c2C)cc1	–	–	–	–	–	–	·	·	·
CCN(CC)C(=O)c1ccc2c(c1)N(Cc1c(F)cccc1Cl)C(=O)c1ccccc1S2	–	32µM	–	–	–	–	–	?	28µM
CC1CCc2c(sc(NC(=O)C(C)C)c2C#N)C1 (configuration not stated)	–	·	·	·	·	·	·	·	·
COc1cccc(N=NC2C(=O)N(C(N)=S)N=C2C)c1 (configuration not stated)	–	?	–	–	–	–	–	–	–
COc1ccc(-c2c(C)nc(N)nc2-c2ccc(OCc3ccc(C)cc3)cc2O)cc1OC	–	?	–	–	–	–	–	–	?
COc1cccc(NC(=O)c2sc3nc(N4CCOCC4)c4c(c3c2N)CCCC4)c1	–	?	–	–	–	–	–	–	7.1µM
